Results: PubChem BioAssay (Tox21)
Values joined by “and” are separate entries in the source; they are usually repeats but may differ in a detail not shown here. Equal entries are not always repeated. Unmarked numbers belong to inactive results. Inconclusive results are not listed. Entries that show only a call come without a potency. Active and inactive are the calls of the source. Unless noted, calls follow the shape of the dose curve; as a rule, active = well fitted curve in the direction sought with a large enough effect in the repeat runs; inconclusive = weak or mixed curves; inactive = no such curve, though single readings can be large; an effect the other way counts as inactive or inconclusive.

Assays:
[1] = biological target: Progesterone receptor (Homo sapiens) (UniProt P06401); test: qHTS assay to identify small molecule agonists of the progesterone receptor (PR) signaling pathway (AID 1346784; calls by dose curve; also: nearly all actives have a fitted effect of over 30% in size)
Summary of the method: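 PR-UAS-bla HEK 293T cells (beta-lactamase reporter under UAS) in 2% charcoal-stripped FBS, dosed with 23 nL compound after 6 hr, incubated 16hr at 37C. LiveBLAzer B/G FRET substrate added, fluorescence read after 2 hours.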

[2] = qHTS assay to identify small molecule antagonists of the progesterone receptor (PR) signaling pathway - cell viability counter screen (AID 1346798); also: nearly all actives have a fitted effect of over 50% in size; also: potency is read from the fitted curve at half-maximal effect
Summary of the method: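 PR-UAS-bla HEK293T cells, 3,000/well in 2% charcoal-stripped FBS medium, dosed with compounds plus R5020 agonist and incubated 16 h at 37C. Viability then measured in the same wells by CellTiter-Glo luminescence after 30 min at RT.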

[3] = qHTS assay to identify small molecule agonists of the progesterone receptor (PR) signaling pathway - cell viability counter screen (AID 1346799; calls by dose curve; also: nearly all actives have a fitted effect of over 45% in size)
Summary of the method: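 Counter screen in the PR-UAS-bla HEK293T wells (2% charcoal-stripped FBS, 16 h compound exposure at 37 C) after the bla read. CellTiter-Glo added, 30 min at room temperature, luminescence read as cell viability.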

[4] = qHTS assay to identify small molecule antagonists of the TGF-beta/Smad signaling pathway - cell viability counter screen (AID 1346824); also: nearly all actives have a fitted effect of over 50% in size
Summary of the method: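 Cytotoxicity counter-screen run in the same wells as the beta-lactamase Smad reporter read: CellTiter-Glo luminescence after 30 min at room temperature. HEK 293T SBE-bla cells had 5 hr compound exposure at 37 C with TGF-beta1 (0.25 ng/mL stock).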

[5] = qHTS assay to identify small molecule agonists of the TGF-beta/Smad signaling pathway - cell viability counter screen (AID 1346829); also: top concentration of the series differs between compounds; nearly all actives have a fitted effect of over 45% in size
Summary of the method: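 Luminescence from CellTiter-Glo, read after a 30 min room-temperature incubation, gives cell viability of SBE-bla HEK 293T cells treated 5 hr with compounds at 37 C.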

[6] = qHTS assay to identify small molecule agonists of the TGF-beta/Smad signaling pathway (AID 1346859; active = well fitted activation curve with a large enough effect in the signal ratio in the repeat runs, not every such curve was filed as active; the % refers to the signal ratio; also: series mostly up to about 77 µM)
Summary of the method: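 SBE-bla HEK293T cells plated overnight, then compound exposure for 5 h at 37 C. Beta-lactamase reporter read with LiveBLAzer B/G FRET substrate after 2 h at room temperature, fluorescence at 405 nm excitation, 460/530 nm emission.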

[7] = biological target: Thyrotropin-releasing hormone receptor (Homo sapiens) (UniProt P34981); test: qHTS assay to identify small molecule antagonists of the thyrotropin-releasing hormone receptor (TRHR) signaling pathway (AID 1346877; active = well fitted inhibition curve with a large enough effect in the repeat runs, not every such curve was filed as active; also: potency is read from the fitted curve at half-maximal effect)
Summary of the method: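 Screening used HEK293 cells engineered with TRHR, with a brief 5 min room-temperature compound exposure preceding addition of TRH to 1 nM. The read-out was kinetic calcium-dye fluorescence, concentration-response from 15 doses in triplicate.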

[8] = Human pregnane X receptor (PXR) small molecule agonists, qHTS cell viability counter screen (AID 1346977); also: nearly all actives have a fitted effect of over 50% in size; also: potency is read from the fitted curve at half-maximal effect
Summary of the method: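 PXR-Luc HepG2 cells (2,000/well, 5% charcoal-stripped FBS) preincubated 5 hr, then exposed to compounds 24 hr at 37 C. Viability read in the same wells by CellTiter-Fluor fluorescence, reagent added at 23 hr, 1 hr incubation.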

[9] = Caspase-3/7 induction in HepG2 cells by small molecules, qHTS assay (AID 1346978); also: nearly all actives have a fitted effect of over 15% in size
Summary of the method: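 Caspase-3/7 induction was measured by Caspase-Glo 3/7 luminescence (30 min, room temperature) after a 17 hr compound exposure of wild-type HepG2 cells seeded at 2,000 per well and pre-incubated 5 hr.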

[10] = Caspase-3/7 induction in CHO-K1 cells by small molecules, qHTS cell viability counter screen (AID 1346979); also: nearly all actives have a fitted effect of over 35% in size; also: potency is read from the fitted curve at half-maximal effect
Summary of the method: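 Wild-type CHO-K1 cells (1,500/well) treated with compound after 5 h plating; after 16 h at 37C, viability read as CellTiter-Fluor fluorescence following 1 h reagent incubation, in the same wells as the caspase read.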

[11] = Caspase-3/7 induction in CHO-K1 cells by small molecules, qHTS assay (AID 1346980); also: nearly all actives have a fitted effect of over 15% in size
Summary of the method: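 Luminescent Caspase-Glo 3/7 read (30min, room temperature) quantified apoptosis induction. Cells were wild-type CHO-K1, treated with compound for 17hr at 37 C and 5% CO2.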

[12] = biological target: Nuclear receptor subfamily 1 group I member 2 (Homo sapiens) (UniProt O75469); test: Human pregnane X receptor (PXR) small molecule agonists, qHTS assay (AID 1346982); also: nearly all actives have a fitted effect of over 35% in size; also: potency is read from the fitted curve at half-maximal effect
Summary of the method: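 We seeded PXR-Luc HepG2 cells in assay medium containing 5% charcoal-stripped FBS, added compounds 5 hr later, incubated 24 hr, and read luminescence with ONE-Glo reagent.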

[13] = biological target: Nuclear receptor subfamily 1 group I member 2 (Rattus norvegicus) (UniProt Q9R1A7); test: Rat pregnane X receptor (rPXR) activation by small molecules, qHTS assay (AID 1346983); settings: rPXR luciferase reporter cells, One-Glo luminescence, 24 h; max activation: hits give high values; also: nearly all actives have a fitted effect of over 20% in size
Summary of the method: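 Luminescent readout (One-Glo luciferase, 30 min room temperature) followed 24 hr compound treatment at 37 C of rPXR cells plated 2,000 per well and preincubated 5hr; qHTS format with compounds delivered in DMSO.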

[14] = biological target: Nuclear receptor subfamily 1 group I member 2 (Homo sapiens) (UniProt O75469); test: CYP3A4 induction through human pregnane X receptor (PXR) by small molecules, qHTS assay (AID 1346984); also: nearly all actives have a fitted effect of over 40% in size
Summary of the method: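 qHTS, concentration-response format: HepG2 DPX-2 line, PXR/CYP3A4-luc. Exposure 24 h, 37C. Substrate Luciferin-IPA 3uM final, 3 h. Detection One-Glo, 30 min RT.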

[15] = biological target: Acetylcholinesterase (Homo sapiens) (UniProt P22303); test: Acetylcholinesterase (AChE) small molecule antagonists: colormetric cell-based qHTS assay (AID 1347395; calls by dose curve; also: nearly all actives have a fitted effect of over 30% in size; also: potency is read from the fitted curve at half-maximal effect)
Summary of the method: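 SH-SY5Y cells attached overnight, exposed to compound 30 min at 37 C, then given DTNB/acetylthiocholine; after 90 min at 37 C, colorimetric thiocholine read gives cellular AChE activity.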

[16] = biological target: Acetylcholinesterase (Homo sapiens) (UniProt P22303); test: Acetylcholinesterase (AChE) small molecule antagonists: enzyme-based qHTS assay (AID 1347397; calls by dose curve; also: nearly all actives have a fitted effect of over 55% in size); settings: Potency: AChE enzyme activity inhibition
Summary of the method: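 rhAChE 50 mU/mL (dispensed) + cpd or DMSO, 30 min RT; add DTNB/acetylthiocholine cocktail, 10 min RT; colorimetric thiocholine readout. qHTS, 1536-well format.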

[17] = qHTS assay to identify small molecule agonists of the estrogen receptor alpha (ER-alpha) signaling pathway in the presence of an antagonist - cell viability counter screen (AID 1259386);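 also: series mostly up to about 92 µM; cells exposed to compounds for 22 h at 37 °C before the viability read; nearly all actives have a fitted effect of over 30% in size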
Summary of the method: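 ICI-182,780 at 10.0nM final accompanies the compound titration (15 concentrations, 22hr, 37C) on VM7Luc4E2 cells. The CellTiter-Fluor fluorescence readout runs in the same wells as the luciferase assay.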

[18] = biological target: Thyrotropin-releasing hormone receptor (Homo sapiens) (UniProt P34981); test: qHTS assay to identify small molecule agonists of the thyrotropin-releasing hormone receptor (TRHR) signaling pathway (AID 1346891; calls by dose curve; also: series mostly up to about 58 µM)
Summary of the method: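 HEK293 cells expressing TRHR plated 18 h at 37 C/5% CO2, calcium dye-loaded 2 h at 37 C, then compound added (agonist mode); kinetic calcium fluorescence read 3 min at 1 s intervals; 15 concentrations in triplicate.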

[19] = Caspase-3/7 induction in HepG2 cells by small molecules, qHTS cell viability counter screen (AID 1346981); also: series mostly up to about 92 µM; nearly all actives have a fitted effect of over 30% in size
Summary of the method: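 Multiplexed with the caspase-3/7 assay: HepG2 cells, 16 hr compound treatment, CellTiter-Fluor viability detection by fluorescence.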

[20] = biological target: Progesterone receptor (Homo sapiens) (UniProt P06401); test: qHTS assay to identify small molecule antagonists of the progesterone receptor (PR) signaling pathway (AID 1346795; active = well fitted inhibition curve with a large enough effect in the signal ratio in the repeat runs, not every such curve was filed as active; the % refers to the signal ratio; also: potency is read from the fitted curve at half-maximal effect)
Summary of the method: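 PR-UAS-bla HEK293T cells with beta-lactamase reporter under UAS control, in 2% charcoal-stripped FBS, treated with compounds plus 1 nM promegestone (R5020, final) for 16 hr at 37C. Read-out: FRET beta-lactamase substrate fluorescence after 2 hr at room temperature.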

Progesterone receptor (Homo sapiens), sequence (P06401 whole entry, looked up): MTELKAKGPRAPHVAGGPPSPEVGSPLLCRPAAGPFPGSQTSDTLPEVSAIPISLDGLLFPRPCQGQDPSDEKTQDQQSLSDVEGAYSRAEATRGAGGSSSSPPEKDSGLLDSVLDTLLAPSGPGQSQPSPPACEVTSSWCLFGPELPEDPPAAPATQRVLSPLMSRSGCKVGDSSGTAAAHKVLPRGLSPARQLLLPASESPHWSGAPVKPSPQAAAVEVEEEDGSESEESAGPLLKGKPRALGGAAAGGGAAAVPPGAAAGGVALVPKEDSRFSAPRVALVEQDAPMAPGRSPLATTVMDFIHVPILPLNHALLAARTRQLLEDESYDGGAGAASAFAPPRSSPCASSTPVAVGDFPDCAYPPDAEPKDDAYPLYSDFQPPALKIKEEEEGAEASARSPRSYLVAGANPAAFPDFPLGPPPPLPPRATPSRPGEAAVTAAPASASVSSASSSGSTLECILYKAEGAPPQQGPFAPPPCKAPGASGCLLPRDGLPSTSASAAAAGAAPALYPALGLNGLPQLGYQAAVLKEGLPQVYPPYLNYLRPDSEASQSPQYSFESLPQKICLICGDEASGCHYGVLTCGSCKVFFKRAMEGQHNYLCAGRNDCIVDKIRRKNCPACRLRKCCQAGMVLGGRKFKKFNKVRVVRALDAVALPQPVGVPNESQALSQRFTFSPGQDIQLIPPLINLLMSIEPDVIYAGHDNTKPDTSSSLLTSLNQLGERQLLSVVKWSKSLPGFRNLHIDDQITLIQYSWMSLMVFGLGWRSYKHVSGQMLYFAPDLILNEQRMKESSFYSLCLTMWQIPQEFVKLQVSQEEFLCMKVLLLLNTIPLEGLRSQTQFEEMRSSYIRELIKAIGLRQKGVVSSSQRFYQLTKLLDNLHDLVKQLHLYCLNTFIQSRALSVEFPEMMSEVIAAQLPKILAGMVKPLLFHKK
Acetylcholinesterase (Homo sapiens), sequence (P22303 whole entry, looked up): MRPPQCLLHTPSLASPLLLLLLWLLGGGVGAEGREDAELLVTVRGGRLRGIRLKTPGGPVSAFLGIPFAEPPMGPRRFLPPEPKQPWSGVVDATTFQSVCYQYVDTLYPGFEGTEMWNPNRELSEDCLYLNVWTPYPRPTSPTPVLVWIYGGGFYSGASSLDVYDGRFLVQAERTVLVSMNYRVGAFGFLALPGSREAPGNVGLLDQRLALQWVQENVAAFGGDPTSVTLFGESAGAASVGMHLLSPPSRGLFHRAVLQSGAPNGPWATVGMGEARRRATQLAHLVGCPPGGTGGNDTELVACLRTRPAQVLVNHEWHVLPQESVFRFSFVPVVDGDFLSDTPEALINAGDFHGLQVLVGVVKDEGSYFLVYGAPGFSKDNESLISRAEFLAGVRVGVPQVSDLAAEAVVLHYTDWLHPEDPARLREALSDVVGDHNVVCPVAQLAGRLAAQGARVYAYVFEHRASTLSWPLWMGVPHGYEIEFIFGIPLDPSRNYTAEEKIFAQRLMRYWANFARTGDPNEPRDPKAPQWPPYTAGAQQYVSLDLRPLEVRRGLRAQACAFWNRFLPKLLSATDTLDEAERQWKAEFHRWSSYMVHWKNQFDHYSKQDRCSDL
Nuclear receptor subfamily 1 group I member 2 (Homo sapiens), sequence (O75469 whole entry, looked up): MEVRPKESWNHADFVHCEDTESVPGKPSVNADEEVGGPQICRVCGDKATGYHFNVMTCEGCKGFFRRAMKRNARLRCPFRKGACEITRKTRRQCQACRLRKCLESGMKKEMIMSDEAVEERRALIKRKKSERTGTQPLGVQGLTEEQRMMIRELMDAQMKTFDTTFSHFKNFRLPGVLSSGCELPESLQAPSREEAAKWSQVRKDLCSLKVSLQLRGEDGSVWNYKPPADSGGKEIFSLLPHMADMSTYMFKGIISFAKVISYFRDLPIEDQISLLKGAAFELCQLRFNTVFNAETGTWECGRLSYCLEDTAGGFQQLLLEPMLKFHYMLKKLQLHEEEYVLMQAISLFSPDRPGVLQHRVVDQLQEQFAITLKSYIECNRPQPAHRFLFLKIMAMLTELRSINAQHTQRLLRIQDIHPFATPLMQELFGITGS
Thyrotropin-releasing hormone receptor (Homo sapiens), sequence (P34981 whole entry, looked up): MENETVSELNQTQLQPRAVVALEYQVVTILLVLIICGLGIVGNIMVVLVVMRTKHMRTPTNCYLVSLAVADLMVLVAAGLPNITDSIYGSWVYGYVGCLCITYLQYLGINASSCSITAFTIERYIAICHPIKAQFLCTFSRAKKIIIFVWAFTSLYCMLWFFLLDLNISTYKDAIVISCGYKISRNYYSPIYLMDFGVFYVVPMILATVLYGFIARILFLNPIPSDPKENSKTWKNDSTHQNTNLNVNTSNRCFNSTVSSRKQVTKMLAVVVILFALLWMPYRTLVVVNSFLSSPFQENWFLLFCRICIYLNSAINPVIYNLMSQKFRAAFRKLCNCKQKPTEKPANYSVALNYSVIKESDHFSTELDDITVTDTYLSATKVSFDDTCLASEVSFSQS
Nuclear receptor subfamily 1 group I member 2 (Rattus norvegicus), sequence (Q9R1A7 whole entry, looked up): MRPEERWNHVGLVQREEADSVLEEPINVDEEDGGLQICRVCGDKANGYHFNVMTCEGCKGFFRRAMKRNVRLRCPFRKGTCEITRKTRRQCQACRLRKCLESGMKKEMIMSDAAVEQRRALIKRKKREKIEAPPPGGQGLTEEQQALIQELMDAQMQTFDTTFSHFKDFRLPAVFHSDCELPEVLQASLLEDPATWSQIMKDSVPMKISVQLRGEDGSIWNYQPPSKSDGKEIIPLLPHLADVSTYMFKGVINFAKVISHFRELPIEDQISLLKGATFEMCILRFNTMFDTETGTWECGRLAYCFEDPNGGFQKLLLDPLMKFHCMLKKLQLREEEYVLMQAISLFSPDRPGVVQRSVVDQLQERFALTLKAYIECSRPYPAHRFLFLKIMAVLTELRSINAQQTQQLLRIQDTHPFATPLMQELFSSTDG

| SMILES | Potency [1] | Potency [2] | Potency [3] | Potency [4] | Potency [5] | outcome [6] | Potency [7] | Potency [8] | Potency [9] | Potency [10] | Potency [11] | Potency [12] | max activation [13] [%] | Potency [14] | Potency [15] | Potency [16] | Potency [17] | Potency [18] | Potency [19] | Potency [20] |
| --- | --- | --- | --- | --- | --- | --- | --- | --- | --- | --- | --- | --- | --- | --- | --- | --- | --- | --- | --- | --- |
| O=C1NCN(c2ccccc2)C12CCN(CCCOc1ccc(F)cc1)CC2 | inactive | inactive | inactive | inactive | inactive | inactive | 6.58 µM (active) | 6.68 µM (active) | inactive | 26.6 µM (active) | inactive | 5.96 µM (active) | -0.12 | inactive | inactive | inactive |  |  |  |  |
| NS(=O)(=O)C(F)(F)C(F)(F)C(F)(F)C(F)(F)C(F)(F)C(F)(F)C(F)(F)C(F)(F)F |  | 9.69 µM (active) | inactive | inactive | inactive | inactive | inactive |  |  | inactive | inactive |  |  |  | inactive | inactive | inactive | inactive | inactive |  |
| CCOP(=O)(OCC)Oc1ccc([N+](=O)[O-])cc1 |  | inactive | inactive | inactive | inactive | inactive |  | inactive | inactive | inactive | inactive |  |  |  |  |  | inactive |  | inactive | 17.4 µM (active) and 17.2 µM (active) |
| CN1C(=O)C(O)N=C(c2ccccc2)c2cc(Cl)ccc21 (stereo unspecified) |  | inactive |  | inactive | inactive | inactive |  | inactive | inactive | inactive | inactive | 28.3 µM (active) | -0.547 |  | inactive | inactive | inactive |  | inactive |  |
| Clc1ccc(C2(Cn3cncn3)CC(Br)CO2)c(Cl)c1 (stereo unspecified) |  |  |  | inactive | inactive | inactive |  |  | inactive |  | inactive | 24.2 µM (active) |  |  | inactive | inactive |  |  |  |  |
| Cc1ccc(-c2c(Cl)nc(C#N)n2S(=O)(=O)N(C)C)cc1 |  | 8.63 µM (active) |  | inactive | inactive | inactive |  | 43.2 µM (active) | inactive |  | inactive | 9.68 µM (active) |  |  | inactive | inactive | inactive |  |  |  |
| COP(=S)(Oc1cc(Cl)c(Br)cc1Cl)c1ccccc1 (stereo unspecified) |  | inactive |  | inactive | inactive | inactive | inactive | inactive | inactive |  | inactive | 24.3 µM (active) |  |  | 63.3 µM (active) |  | inactive |  | inactive |  |
| CC1CC(CC2CCC(N)C(C)C2)CCC1N (stereo unspecified) | inactive |  |  | inactive | inactive | inactive | inactive |  | inactive | inactive | inactive | inactive |  |  | inactive | inactive |  |  |  | inactive |
| CN(C)c1ccc(N(C)C)cc1 | inactive | inactive |  | inactive | inactive | inactive |  |  | inactive |  |  |  |  |  | 40 µM (active) |  |  |  | inactive |  |
| CN(N=O)c1ccc([N+](=O)[O-])cc1 | inactive | inactive | inactive | inactive | inactive | inactive | inactive | inactive | inactive | inactive | inactive | inactive |  |  | 63.3 µM (active) | inactive |  | inactive | inactive | inactive |
| S=C=NCc1ccccc1 |  |  | inactive | inactive |  | inactive | inactive | inactive | inactive | inactive | inactive | 61.8 µM (active) |  |  | inactive | inactive | inactive | inactive |  |  |
| CC(C)(C)C(O)C(Oc1ccc(Cl)cc1)n1cncn1 (stereo unspecified) |  | 54.5 µM (active) |  | inactive | inactive | inactive | inactive | inactive | inactive | inactive | inactive | 4.33 µM (active) |  |  | inactive | inactive | inactive |  | inactive |  |
| CCOC(=O)[C@]1(c2ccccc2)Oc2ccccc2[C@@H]1N | inactive | inactive |  | inactive | inactive | inactive | inactive |  | inactive |  |  |  |  |  | 79.6 µM (active) |  |  | inactive | inactive |  |
| CCCCC(O)(Cn1cncn1)c1ccc(Cl)cc1Cl (stereo unspecified) |  |  |  | inactive | inactive | inactive | inactive |  |  |  | inactive | 24.3 µM (active) |  |  | inactive | inactive | inactive | inactive |  | 17.2 µM (active) |
| O=C(Nc1ccccc1)Nc1ccnc(Cl)c1 | inactive |  |  |  | inactive | inactive |  | 43.3 µM (active) | inactive | 48.6 µM (active) | inactive | 30.6 µM (active) |  |  | inactive | inactive |  |  |  |  |
